ROMK primary – modulates human ROMK potassium channel activity | AID 1918 | P48048 | Tet-inducible ROMK, thallium flux fluorescence; actives lie on both sides | actives 2% (n = 130,000) | B-score at 10 µM;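 active = signal ratio slope over the read window, or its plate-corrected B-score, at least 3 SD from the plate mean, either direction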;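 also: B-score of the F/F0 ratio slope over 7 to 12 s after thallium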
WT yeast gro inh – growth inhibition of WT yeast, mitochondrial fusion screen; mitochondrial fusion phenotypic screen, WT strain; inhibition, % at 10 µM; actives 2.1% (n = 190,000); in the data active = inhibition above about 58%; tested in S. cerevisiae
m-calpain inh – inhibitors of pig calpain II; purified calpain II, fluorogenic peptide substrate, 30 min; actives 0.37% (n = 220,000); inhibition, % at 16 µM;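 active = inhibition above about 50%, limit read from the data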
Cl transport mod – KCC2 (human) Cl- transport modulation; Q9H2X9; KCC2 cells, thallium flux FluoZin-2 fluorescence; B-score of Tl+ flux slope (higher = more flux/activation; lower = inhibition) at 10 µM; actives 2.2% (n = 190,000);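 active = thallium flux slope and its plate-corrected score both differing from the plate sample mean at a set confidence after two filtering rounds, in either direction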;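 also: slope of fluorescence scaled to starting intensity during 10 to 20 s after thallium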
Lmaj promast – Leishmania major promastigote growth inhibition; Leishmania major promastigotes, resazurin fluorescence viability; actives 9% (n = 200,000); inhibition, % at 10 µM; in the data active = inhibition above about 50%;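 also: promastigotes grown with compound for 44 hours at 28 °C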
* hit, by the source's call. In the library only some 12% were active in any assay of this set; here they are far more common.

For Cc1noc2ncnc(Sc3ccccc3Cl)c12 the results were ROMK primary -2.13, WT yeast gro inh 98.6*, m-calpain inh -33.4 and Lmaj promast 80.2*.
For COc1ccc2nc(N3CCCCC3)c(C#N)cc2c1 the results were WT yeast gro inh 15.6, m-calpain inh -342.1, Cl transport mod 0.14 and Lmaj promast 2.9.
CC(NC(=O)c1ccc(Cl)c(Cl)c1)c1ccc(-c2ccccc2)cc1 (stereo not drawn) was read as m-calpain inh -6.7 and Cl transport mod 0.433.
CCC(C)N(C(=O)CSc1nc(-c2ccccc2)cs1)C1CCS(=O)(=O)C1 (stereo not drawn) was read as ROMK primary 0.0602, WT yeast gro inh -27.3, m-calpain inh -10.5, Cl transport mod -0.00758 and Lmaj promast 7.4.
Screening O=C(NC1CCCCC1)C(c1ccc2ncccc2c1)N(Cc1cccs1)C(=O)c1cccs1 (stereo not drawn) returned WT yeast gro inh -4.1, m-calpain inh -23.5, Cl transport mod -0.918 and Lmaj promast 49.4.
`CC(=O)c1cccc(NC(=O)C=C(C)C)c1` gave WT yeast gro inh 12.4, m-calpain inh -7.2, Cl transport mod -0.131 and Lmaj promast 97.7*.
`CCN1CCN(c2nc(N)c([N+](=O)[O-])c(Nc3cccc(C)c3)n2)CC1` gave ROMK primary -0.347, WT yeast gro inh 37.0, m-calpain inh 43.9, Cl transport mod 0.506 and Lmaj promast 99.9*.
Cc1ccsc1/C=N/N1CCN(c2ccccn2)CC1 was read as m-calpain inh -2.4 and Cl transport mod -0.356.
For CN(CCc1nc2ccc(Cl)cc2[nH]1)Cc1nc(CC2CC2)no1 the results were WT yeast gro inh 1.5, m-calpain inh 13.4, Cl transport mod -1.9 and Lmaj promast 4.4.
Screening COC(=O)C1=C(C)NC(C)=C(C(=O)OC)C1c1ccc(-c2cccc(Cl)c2Cl)o1 returned WT yeast gro inh 33.6, m-calpain inh -68.9, Cl transport mod 0.0618 and Lmaj promast 79.3*.
`NS(=O)(=O)c1ccc(CCNCc2cc(Br)ccc2OCc2ccccc2)cc1` gave ROMK primary -2.06, WT yeast gro inh 1.4, m-calpain inh 45.0, Cl transport mod -1.56 and Lmaj promast 55.3*.
`CCCC(=O)Nc1nnc(SCC)s1` gave ROMK primary 0.74, WT yeast gro inh -9.4, m-calpain inh 5.9, Cl transport mod -1.39 and Lmaj promast 69.8*.
For Cn1c(N)c(C(=O)COC(=O)c2ccc(Cl)c(S(=O)(=O)N3CCCC3)c2)c(=O)n(C)c1=O the results were m-calpain inh 21.5 and Cl transport mod -1.57.
For O=C(c1cc2c(cc1Br)OCCCO2)N1CCCCC1 the results were ROMK primary 0.223, WT yeast gro inh 1.8, m-calpain inh -1.9, Cl transport mod 2.1 and Lmaj promast -3.4.
OCC1(Cc2ccccc2)CCN(CCCC2CCCC2)CC1 was read as ROMK primary -1.67, WT yeast gro inh 26.0, m-calpain inh -24.3, Cl transport mod 0.172 and Lmaj promast 95.5*.
`COC(=O)c1cc(NC(=O)c2cccc(Cl)c2)c(=O)oc1/C=C/Nc1cc(C)cc(C)c1` gave ROMK primary -5.85*, WT yeast gro inh -0.3, m-calpain inh -140.2, Cl transport mod inactive and Lmaj promast 1.1.
O=C1/C(=C/c2ccc(O)c([N+](=O)[O-])c2)SC(=S)N1Cc1ccccc1 was read as ROMK primary -1.71, WT yeast gro inh 30.9, m-calpain inh 9.5, Cl transport mod -0.341 and Lmaj promast 15.9.
Screening CN1/C(=C\C(=S)NC(=O)c2ccccc2Cl)C(C)(C)c2ccccc21 returned ROMK primary 1.34, WT yeast gro inh 57.8, m-calpain inh 16.8, Cl transport mod 0.83 and Lmaj promast 44.7.
`O=C(/C=C/c1cccc2ccccc12)N1CCOCC1` gave m-calpain inh -15.1 and Cl transport mod -0.581.
For COc1ccc(S(=O)(=O)N(C(C)=O)c2ccc(OC(C)=O)c3ccccc23)cc1[N+](=O)[O-] the results were WT yeast gro inh -13.3, m-calpain inh -50.2, Cl transport mod -0.593 and Lmaj promast 99.7*.
Screening CCOc1ccc2[nH]c(=O)c(CN(CC3COCCO3)C(=O)c3ccc(C)cc3)cc2c1 (stereo not drawn) returned ROMK primary -0.0476, WT yeast gro inh -19.9, m-calpain inh -83.6, Cl transport mod -1.6 and Lmaj promast 93.2*.
Screening COc1cccc(NC(=O)Nc2ccc3c(c2)N(C)C(=O)CS3)c1 returned ROMK primary -1.77, WT yeast gro inh 0.5, m-calpain inh -20.9, Cl transport mod 0.113 and Lmaj promast 59.1*.
CC(C)Cn1c(C(C)C)nc([N+](=O)[O-])c1S(=O)(=O)c1ccc(F)cc1 was read as WT yeast gro inh -0.1, m-calpain inh 13.9 and Lmaj promast 95.6*.
For CC(C)(C)NC(=O)COC(=O)c1cc(F)c(F)cc1Cl the results were ROMK primary -0.0197, WT yeast gro inh 5.7, m-calpain inh 5.0, Cl transport mod 0.00222 and Lmaj promast -4.2.
`Cc1ccccc1NC(=O)c1cccc(OCc2c(C)noc2C)c1` gave WT yeast gro inh -33.4, m-calpain inh -34.1, Cl transport mod -1.69 and Lmaj promast 59.0*.
For CCOc1ccc(-c2nc(CSCC(=O)NC3CCCc4ccccc43)c(C)o2)cc1 (stereo not drawn) the results were ROMK primary -0.176, WT yeast gro inh 15.6, m-calpain inh 22.6, Cl transport mod -0.237 and Lmaj promast 4.3.
For COc1ccc(Nc2nc(=O)c3cc([N+](=O)[O-])ccc3s2)cc1 the results were m-calpain inh 60.2* and Cl transport mod 1.6.
Screening CCc1ccccc1NC(=O)COc1ccc2oc(-c3ccc(OC)cc3)cc(=O)c2c1 returned WT yeast gro inh 1.0, m-calpain inh -167.0, Cl transport mod 0.362 and Lmaj promast -3.5.
Screening CCOc1ccc(S(=O)(=O)NCCC(=O)OC(C)C(=O)N2CCc3ccccc32)cc1 (stereo not drawn) returned WT yeast gro inh 4.7, m-calpain inh 7.1 and Lmaj promast 8.5.
Screening Cc1c(C(=O)NCCCN2CCOCC2)oc2c1C1(CCC2)SCCS1 returned ROMK primary 0.0823, WT yeast gro inh -17.4, m-calpain inh -4.5, Cl transport mod 0.4 and Lmaj promast 87.8*.
Cc1ccccc1-c1nnn(C/C(N)=N/O)n1 was read as ROMK primary 1.27, WT yeast gro inh 20.2, m-calpain inh 7.0, Cl transport mod -0.000764 and Lmaj promast -5.5.
For CCCN(Cc1cc2ccc(C)cc2[nH]c1=O)C(=O)c1cccnc1 the results were WT yeast gro inh -8.1, m-calpain inh -37.9, Cl transport mod 0.286 and Lmaj promast -1.7.
`O=S(=O)(N/N=C\C=C\c1ccccc1)c1ccccc1` gave Cl transport mod 0.194 and Lmaj promast 51.1*.
For COc1ccc(N=c2cc(-c3ccc(OC)cc3)oc3ccccc23)cc1 the results were ROMK primary 0.623, WT yeast gro inh 76.2*, m-calpain inh 37.8, Cl transport mod 0.106 and Lmaj promast 41.9.
CC(C)(C)NC(=S)NNC(=O)c1cccc(Br)c1 was read as ROMK primary -0.941, WT yeast gro inh -11.8, m-calpain inh 5.5, Cl transport mod 0.345 and Lmaj promast -4.2.
